# Results: PubChem BioAssay (NCATS)
# Results filed as inconclusive are left out. Where a call stands in place of a potency, no number is given. A number with no mark means an inactive call. Active and inactive are the calls of the source. Calls come from the whole dose curve; as a rule, active = well fitted inhibition curve with a large enough effect; inconclusive = small, poorly fitted or top-dose-only effect; inactive = flat fitted curve, though single readings scatter.
# Molecular target: Calcium and integrin-binding protein 1 (Homo sapiens) (UniProt Q99828)
# Assay: Primary qHTS for Identification of Calcium Integrin Binding Protein 1 (CIB1) Competitor (AID 1508620);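 note: GST tagged CIB1 binding a fluorescein labelled alphaIIb integrin peptide tracer; top concentration of the series differs between compounds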
# Conditions: CIB1-GST / FITC-alphaIIb peptide fluorescence polarization; series mostly up to 114 µM
# In short: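 CIB1-GST (1 uM final) and compound incubated 15 min at room temperature before adding FITC-alphaIIb peptide tracer (100 nM final). Competition for binding read by fluorescence polarization (ex 480, em 540) after another 15 min at room temperature.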
# Chain of Calcium and integrin-binding protein 1 (Homo sapiens) (Q99828 whole entry, looked up): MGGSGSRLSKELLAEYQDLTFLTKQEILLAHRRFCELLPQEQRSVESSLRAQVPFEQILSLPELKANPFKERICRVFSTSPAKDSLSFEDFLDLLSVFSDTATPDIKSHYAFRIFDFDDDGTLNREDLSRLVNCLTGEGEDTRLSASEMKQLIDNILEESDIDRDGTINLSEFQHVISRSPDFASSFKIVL
SMILES,Potency,"activity change, negative = inhibition"
Cc1cc(=O)oc2c(C=O)c(O)ccc12,inactive,–
CC(C)CN(C[C@@H](O)[C@H](Cc1ccccc1)NC(=O)O[C@@H]1CO[C@H]2OCC[C@H]21)S(=O)(=O)c1ccc(N)cc1,inactive,–
N#C[C@@H]1C[C@H](F)CN1C(=O)CNC1[C@H]2CN(C(=O)c3ccc(F)cc3)C[C@@H]12 (some centres not stated),inactive,–
CC(C)(O)/C=C/CC(C)(O)C1C(O)CC2(C)C3CCC4C(C)(C)C(=O)CCC4(C)C3CCC12C (configuration not stated),inactive,–
COC(=O)C1=CO[C@@H](O[C@@H]2O[C@H](CO)[C@@H](O)[C@H](O)[C@H]2O)C2C1C(=O)C[C@H]2C (some centres not stated),inactive,–
CC(C)CCC1(O)C(=O)C(C)(C)C(O[C@@H]2O[C@H](CO)[C@@H](O)[C@H](O)[C@H]2O)C(C)(C)C1O (some centres not stated),inactive,–
CC1(C)CC[C@]2(C(=O)O)CC[C@]3(C)C(=CCC4[C@@]5(C)CC[C@H](O[C@@H]6O[C@H](CO)[C@@H](O)[C@H](O)[C@H]6O[C@@H]6O[C@H](CO)[C@@H](O)[C@H](O)[C@H]6O)[C@@](C)(CO)C5CC[C@]43C)[C@@H]2C1 (some centres not stated),inactive,–
COc1c2c(c(C)c3c1C(=O)OC3)OC1(C)CC(O)C34OC(OC)(CC(OC(C)=O)C3(C)C1C2)OC4(C)C (configuration not stated),inactive,–
CCOc1cc(C)c(Cl)cc1S(=O)(=O)n1cnc2ccccc21,inactive,–
C=C(C)C1CCC(C)C12CC(O)C1(C)OC1C2OC(=O)C(N)CCC(=O)O (configuration not stated),inactive,–
O=C1OCC(c2ccccc2)=C1Cc1ccccc1,inactive,–
COc1cc(/C=C/C(=O)OC[C@H]2O[C@@](CO)(O[C@H]3O[C@H](CO)[C@@H](O)[C@H](O)[C@H]3O)[C@@H](OC(=O)/C=C/c3ccc(O)c(OC)c3)[C@@H]2O)ccc1O,inactive,–
CC1(C=O)CC[C@]2(C(=O)O[C@@H]3O[C@H](CO)[C@@H](O)[C@H](O)[C@H]3O)CC[C@]3(C)C(=CCC4[C@@]5(C)C[C@H](O)[C@H](O[C@@H]6OC[C@@H](O)[C@H](O)[C@H]6O)[C@@](C)(CO)C5CC[C@]43C)C2C1 (some centres not stated),inactive,–
CCCCc1nc2cc(/C=C/C(=O)NO)ccc2n1CCN(CC)CC,inactive,–
COc1c2cc(c(O)c1OC)-c1cc(ccc1O)CCC(O)CCCC2 (configuration not stated),inactive,–
CC1(C)CC[C@]23CO[C@@]4(CCC5[C@@]6(C)CC[C@H](O[C@@H]7OC[C@H](O[C@@H]8O[C@H](CO)[C@@H](O)[C@H](O)[C@H]8O)[C@H](O)[C@H]7O[C@@H]7O[C@H](CO)[C@@H](O[C@@H]8O[C@H](CO)[C@@H](O)[C@H](O)[C@H]8O)[C@H](O)[C@H]7O)[C@@](C)(CO)C6CC[C@@]5(C)[C@]4(C)C[C@H]2OC2OCC(O)C(O)C2O)C3C1 (some centres not stated),–,-6.44% [at 12.4 µM]
C[C@@H]1O[C@@H](OC[C@H]2O[C@@H](Oc3cc(O)cc4c3C(=O)C(O)(Cc3ccc(O)cc3)O4)[C@H](O)[C@@H](O)[C@@H]2O)[C@H](O)[C@H](O)[C@H]1O (some centres not stated),inactive,–
CC(C)=CCC/C(C)=C/CO[C@@H]1O[C@H](CO)[C@@H](OC(=O)/C=C/c2ccc(O)cc2)[C@H](O[C@@H]2O[C@@H](C)[C@H](O)[C@@H](O)[C@H]2O)[C@H]1O,inactive,–
CC1(C)CC[C@]2(C(=O)O[C@@H]3O[C@H](CO)[C@@H](O)[C@H](O)[C@H]3O)CC[C@]3(C)C(=CCC4[C@@]5(C)CC[C@H](O[C@@H]6O[C@H](C(=O)O)[C@@H](O)[C@H](O)[C@H]6O)C(C)(C)C5CC[C@]43C)C2C1 (some centres not stated),inactive,–
C=CC(C)(C)C12C=C(OC)C(=O)N3C(C(C)C)C(=O)NC31N(OC)c1ccccc12 (configuration not stated),inactive,–
CC1=CC(=O)CC(C)(C)C1/C=C/C(C)O[C@@H]1O[C@H](CO)[C@@H](O)[C@H](O)[C@H]1O[C@@H]1OC[C@](O)(CO)[C@H]1O (some centres not stated),inactive,–
C[C@@H]1C(=O)OC[C@H]2C(C(=O)O)=C[C@@H]3CC(C)(C)C[C@]312,inactive,–
CC1(C)C2CC=C(COC3OC(COC4OCC(O)(CO)C4O)C(O)C(O)C3O)C1C2 (configuration not stated),inactive,–
Cc1cc(N(C)C)ccc1-c1nc2ccc(-c3nc4ccc(N5CCN(C)CC5)cc4[nH]3)cc2[nH]1,inactive,–
C=C1CCC2C(C)(C(=O)OC)CCCC2(C)C1CCC(C)CC(=O)O (configuration not stated),inactive,–
COC(=O)C1(C)c2[nH]c3ccccc3c2CCN1C(=O)CCl (configuration not stated),inactive,–
OCc1ccc(O[C@@H]2O[C@H](CO)[C@@H](O)[C@H](O)[C@H]2O)cc1,inactive,–
